Sampled rows, rich in hits. Any-hit rate of the full collection: about 9.4%.
IMPase Li inh – qHTS Assay for Identifying the Cell-Membrane Permeable IMPase Inhibitors: Potentiation with Lithium. CHO-M1 cells, IP1 TR-FRET (IP-One), carbachol + lithium. Potency, µM (doses to about 59.4 µM), inactives show at the highest dose activity, negative = IMPase inhibition, actives largely listed as inhibitors. 210,000 tested, 0.35% active. AID 1457, 2008;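 note: IP1 builds up when IMPase is blocked and the TR-FRET signal falls; potency is the fitted concentration of half-maximal effect; plate controls were basal vehicle for no effect and high inhibitor control for full effect; nearly all actives have a fitted effect of over 50% in size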
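CHO cells stably expressing M1 receptor (2000/well, cultured 16–30 h) treated 30 min at 37C with compound plus low lithium. Cytosolic IP1 by TR-FRET (665/620 ratio and 620 channel) after 10 min lysis; AC50 by Hill fit.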
HTT ATP protect – qHTS Multiplex Assay to Identify Dual Action Probes in a Cell Model of Huntington: Cytoprotection (ATP); 230,000 tested, 0.14% active; PC12 HTT-Q103 induced, cytoprotection, ATP luminescence, 40 h; Potency, µM (top dose mostly 56.4 µM), for inactives: cytoprotection (ATP increase), most hits filed as activators; note: potency is the fitted concentration of half-maximal effect; % of control where 0% means no effect; nearly all actives have a fitted effect of over 45% in size
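Cells were plated at 1500 per well in phenol red-free DMEM with 5% equine and 5% calf serum. Tebufenozide (100 nM final) and compounds were added, then ATPlite reagent, and luminescence was read.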
HPGD block – qHTS Assay for Inhibitors of HPGD (15-Hydroxyprostaglandin Dehydrogenase) | purified HPGD, NADH fluorescence kinetic, PGE2 substrate | Potency, µM, inactives show at the highest dose activity change, negative = inhibition, hits mostly inhibitors | 150,000 tested, 4.3% active | AID 894, 2007; active = well fitted inhibition curve with a large enough effect, not every such curve was filed as active; inconclusive = small, poorly fitted or top-dose-only effect, or another doubt; inactive = no such curve, though single readings can be large or run the other way; note: potency is the fitted concentration of half-maximal effect; % is set by controls: 0 for no effect and ±100 for the full control effect
Target sequence (P15428 whole entry, looked up): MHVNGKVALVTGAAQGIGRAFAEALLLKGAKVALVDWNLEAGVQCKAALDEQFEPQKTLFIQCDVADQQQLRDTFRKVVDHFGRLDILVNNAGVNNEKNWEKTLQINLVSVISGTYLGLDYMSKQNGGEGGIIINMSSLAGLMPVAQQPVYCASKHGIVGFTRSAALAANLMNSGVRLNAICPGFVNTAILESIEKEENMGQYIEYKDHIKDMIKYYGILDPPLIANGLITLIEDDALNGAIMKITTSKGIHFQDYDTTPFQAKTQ
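NADH formation kinetics: reaction with 30 uM PGE2 and 1 mM NAD+ (final), 20 nM enzyme, Tris-HCl pH 8 with Tween 20, after 15 min compound preincubation at room temperature. Fluorescence change, last versus first of five reads.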
HTT aggregate – qHTS Multiplex Assay to Identify Dual Action Probes in a Cell Model of Huntington: Aggregate Formation (GFP); 220,000 tested, 1.1% active; PC12 HttQ103-GFP aggregates, Acumen cytometry, 40 h; Potency, µM (doses to about 46.1 µM), inactives show at the top dose activity change, negative = inhibition, hits mostly inhibitors; note: potency is the fitted concentration of half-maximal effect; % is set by controls: 0 for no effect and ±100 for the full control effect; nearly all actives have a fitted effect of over 60% in size
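PC12 cells with ecdysone-inducible HTT exon1 Q103-GFP, induced by 100 nM tebufenozide, given compounds in a concentration series. GFP aggregates (1–25 um, 6 SD above background) counted in lysates by laser-scanning cytometry, 488 nm excitation.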
ALDH1A1 block – qHTS Assay for Inhibitors of Aldehyde Dehydrogenase 1 (ALDH1A1) | Purified ALDH1A1, NADH fluorescence, propionaldehyde substrate | AID 1030, 2008 | 220,000 tested, 7.3% active | Aldehyde dehydrogenase 1A1 (Homo sapiens), P00352 | Potency, µM (top dose mostly 75.3 µM), inactives show top-dose activity, negative = inhibition, most hits filed as inhibitors; active = well fitted inhibition curve with a large enough effect, not every such curve was filed as active; inconclusive = small, poorly fitted or top-dose-only effect, or another doubt; inactive = no such curve, though single readings can be large or run the other way;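 note: potency is the fitted concentration of half-maximal effect; plate controls were no enzyme wells and a reference inhibitor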
Target sequence (P00352 whole entry, looked up): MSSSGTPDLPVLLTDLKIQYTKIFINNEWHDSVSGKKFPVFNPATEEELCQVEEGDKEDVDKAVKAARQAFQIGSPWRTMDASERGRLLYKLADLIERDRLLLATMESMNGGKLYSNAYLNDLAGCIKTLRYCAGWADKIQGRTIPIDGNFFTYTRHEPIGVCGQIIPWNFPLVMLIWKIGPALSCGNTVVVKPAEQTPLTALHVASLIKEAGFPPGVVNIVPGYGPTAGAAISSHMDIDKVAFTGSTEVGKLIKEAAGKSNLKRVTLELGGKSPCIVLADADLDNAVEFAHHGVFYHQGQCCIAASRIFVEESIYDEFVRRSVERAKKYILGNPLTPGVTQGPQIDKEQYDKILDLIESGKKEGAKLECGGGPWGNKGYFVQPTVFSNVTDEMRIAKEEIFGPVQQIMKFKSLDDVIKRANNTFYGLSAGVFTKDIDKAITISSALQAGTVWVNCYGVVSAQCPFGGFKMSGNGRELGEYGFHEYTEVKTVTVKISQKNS
IMPase cell inh – qHTS Assay for Identifying the Cell-Membrane Permeable IMPase Inhibitors; 120,000 tested, under 10 active; CHO-M1 cells, IP1 accumulation, HTRF TR-FRET ratio; inhibition (IP1 accumulation), % at 46.1 µM; AID 901, 2007; active = well fitted curve in the direction sought with a large enough effect in the signal ratio, not every such curve was filed as active; inconclusive = small, poorly fitted or top-dose-only effect, or a change in a side signal; inactive = no such curve, though single readings can be large or run the other way; the % refers to the signal ratio;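 note: cells stimulated with carbachol in lithium chloride buffer; plate controls were DMSO basal wells for no effect and reference inhibitor wells for full effect; higher means more IMPase inhibition seen as more IP1 and lower FRET ratio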
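Elevated IP1 in lysates lowers TR-FRET signal (665/620 ratio and 620 channel reported). Cells were CHO-M1, given carbachol (50 uM as added) plus 50mM LiCl, pH 7.4, 30 min, 37C; compounds titrated up to 46 uM; AC50 by Hill equation.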
The depositor's hits bear a star; ? = inconclusive; . = no result shown; [ ] = another dose, or the depositor's remark. Unless noted, calls come from the whole dose curve; as a rule, active = well fitted curve in the direction sought with a large enough effect; inconclusive = small, poorly fitted or top-dose-only effect, or another doubt; inactive = no such curve, though single readings can be large; an effect the other way counts as inactive or inconclusive.

SMILES | IMPase Li inh | HTT ATP protect | HPGD block | HTT aggregate | ALDH1A1 block | IMPase cell inh
CC1=C(C)CC(c2ccccc2)C(C(=O)c2ccccc2O)C1 (configuration not stated) | . | -15%[10 µM] | . | . | -1%[13.5 µM] | .
CCn1ncc(CNC(=O)c2cccc([N+](=O)[O-])c2)c1C | 2% | -37%[10 µM] | -2% | -12% | 12% | -10
Cc1nc2c3ccccc3nc(SCC(=O)N3CC(C)CC(C)C3)n2n1 (configuration not stated) | -10%[38.3 µM] | -2% | ? | 19% | 7.1µM* | 9
O=c1[nH]c2ccc(NC(=S)Nc3ccc(Cl)cc3)cc2[nH]1 | 26%[38.3 µM] | 6% | -6% | -11% | 7% | 0
[Cu].[O-]/N=C1/C(=[OH+])Nc2ccccc21.[O-]Nc1c(O)[nH]c2ccccc12 | . | -4%[10 µM] | . | . | . | .
Cn1[nH]c(C(F)(F)F)c(C=Nc2ccc(Cl)cc2)c1=O | 2% | -29% | . | 1% | 3% | .
O=C(NC(Cc1cc(=O)[nH]c2ccccc12)C(=O)O)c1ccc(Cl)cc1 (configuration not stated) | 7% | -28% | -29% | -5% | -7% | .
CCOC(=O)C1(Cc2ccc(OC)cc2)CCN(C(=O)c2cncs2)CC1 | 11% | 11%[10 µM] | . | 0%[9.22 µM] | ? | .
COC(=O)Cn1c(O)c(N=NC(=O)c2ccc3c(c2)OCO3)c2ccccc21 | 11% | -11%[10 µM] | . | 20%[9.22 µM] | 1.8µM* | .
NCCC[C@@H](CC(=O)N[C@@H]1CCNC[C@H]1C(=O)N[C@H](CC(=O)N[C@@H](CCC(=O)O)CC(=O)O)Cc1ccccc1)NC(=O)C[C@H](Cc1c[nH]c2ccccc12)NC(=O)[C@@H]1CNCC[C@H]1N | -9% | -2%[1.9 µM] | -5% | . | 6% | .
CCN(CC)S(=O)(=O)c1ccc(NC2c3ccccc3C(=O)N2c2ccc(C)cn2)cc1 (configuration not stated) | 7%[38.3 µM] | -17% | -12% | -1% | 18µM* | 4
CC(=O)Nc1cccc(C(=O)N/N=C/c2cccnc2)c1 | -1% | -89% | . | -1% | 6% | .
COC(=O)c1ccc(Cl)cc1NC(=O)/C=C/c1ccc(C)o1 | 2% | . | ? | ? | 20µM* | .
CCCCCCCN(C(=O)CCl)c1ccccc1C | 4% | 5%[10 µM] | -4% | -25% | 0.5µM* | 14
CCCOc1ccc(NC(=O)C2CC(=O)N3CCCN=C3S2)cc1 (configuration not stated) | 20%[38.3 µM] | -20%[0.074 µM] | -14% | 28% | 2.8µM* | 1
CCC(=O)N1CCN(c2nc(C)nc3sc(C)c(C)c23)CC1 | 14%[38.3 µM] | -25%[10 µM] | ? | -25% | 0% | -13
Cc1ccc(C(=O)n2ncn(C)c2=S)cc1 | -1% | -25% | . | -8% | 6.3µM* | .
O=C1c2ccccc2CN1CCSC(=S)N1CCSCC1 | 15% | -45% | . | 1% | 10µM* | .
CC(C)C[C@@H](CC(=O)N[C@@H](CCCN)CC(=O)N[C@@H]1CCNC[C@H]1C(=O)N[C@H](CC(=O)N[C@@H](CCC(=O)O)CC(=O)O)CC(C)C)NC(=O)[C@@H]1CNCC[C@H]1N | 20% | ? | -3% | . | ? | .
COC(=O)c1sc(N2C(=O)c3oc4ccccc4c(=O)c3C2c2cccs2)nc1C (configuration not stated) | 20%[38.3 µM] | 5%[1.9 µM] | -10% | -5% | -4% | -5
CC(C)C[C@H](N)C(=O)O | -14% | 13%[10 µM] | -2% | . | 6%[13.5 µM] | .
C/C(=N\Nc1ccc(F)cc1F)c1ccc(F)cc1 | 3%[38.3 µM] | 5% | -7% | 4% | ? | 0
O=C(c1ccco1)N1CCN(C(c2ccccc2)c2nnnn2Cc2cccs2)CC1 (configuration not stated) | 30%[38.3 µM] | -18% | -4% | -11% | 2.2µM* | 4
CN(C)c1ccc(-c2nccc(NCCN3CCOCC3)n2)cc1 | 0% | -30% | ? | . | ? | .
CN1CCN(C(=O)c2cc3nc(-c4ccccc4)cc(C(F)(F)F)n3n2)CC1 | -15%[38.3 µM] | 5%[0.074 µM] | 10µM* | -18% | -5% | 22
SMILES | IMPase Li inh | HTT ATP protect | HPGD block | HTT aggregate | ALDH1A1 block | IMPase cell inh
COc1cccc(NC(=O)Cn2c(=O)n(CCC(=O)NCc3ccco3)c(=O)c3ccccc32)c1 | 4% | 3.2µM* | . | 21% | -1% | .
CN1c2ccsc2/C(=N/NC(=O)c2c(F)cccc2F)CS1(=O)=O | 51%[38.3 µM] | -2% | ? | -10% | ? | 13
CC1CCN(C(c2cccs2)c2nnnn2Cc2ccccc2)CC1 (configuration not stated) | 12%[38.3 µM] | 5% | -19% | 12%[9.22 µM] | 2µM* | 8
O=C(COc1ccccc1)NCC(=O)N/N=C/c1ccco1 | -3% | -4%[10 µM] | ? | -1% | 12µM* | .
Cc1ccc(C2CC(c3ccc(NS(C)(=O)=O)cc3)=NN2C(=O)c2ccco2)cc1 (configuration not stated) | -2% | -13%[10 µM] | -13% | 2% | ? | .
CCOC(=O)c1ccc(NC(=O)CN2CCc3ccccc3C2)cc1 | 56%[38.3 µM] | -15% | -26% | 1% | 14µM* | 15
Cn1c(=O)c(-c2ccc(F)cc2)nc2cnc(Oc3ccccc3)nc21 | 7.9µM* | -61% | ? | . | ? | .
CCOC(=O)/C=C1\CC(=O)Nc2nonc2N1 | 21%[38.3 µM] | 4%[1.9 µM] | 32µM* | -9% | 2% | -3
CC(=O)c1c(O)c2ccccc2n(C(C)C)c1=O | -5% | -31% | . | 13µM* | 1% | .
Cc1cc(C)c(C(=O)CSc2n[nH]c(-c3ccncc3)n2)c(C)c1 | 6% | -43% | . | 4% | 11% | .
O=C(Nc1ccc(F)cc1)c1cc(S(=O)(=O)N2CCCCC2)cs1 | -3%[38.3 µM] | -9% | -6% | 10µM* | 1% | 7
CC(=O)c1c(O)cc(C)n(Nc2nc(C)cc(C)n2)c1=O | 4%[38.3 µM] | -2% | -14% | 1.3µM* | 11% | -4
O=C(O)CCn1cnc2c(=S)nc[nH]c21 | 1% | 11%[10 µM] | 0% | . | -12%[13.5 µM] | .
COc1ccc(S(=O)(=O)NCC2CCCN(C(=O)c3ccco3)C2)cc1 (configuration not stated) | 5% | 6%[10 µM] | . | 12%[9.22 µM] | 4µM* | .
CC(C)CN1C(=O)/C(=C(/C#N)C(=O)NC2CCCCC2)c2ccccc21 | 21% | 6%[10 µM] | . | 6% | 5µM* | .
COc1cccc(Nc2ncc3nc(-c4ccccc4)c(=O)n(C)c3n2)c1 | -1% | -22% | . | . | ? | .
Cc1noc(C)c1C(=O)N1CCC2(CCCN(C(=O)Nc3cccc(C#N)c3)C2)CC1 | -2% | ? | -5% | . | 6% | .
COc1ccc(OC)c(NC(=O)CN(c2ccccc2OC)S(=O)(=O)c2ccc(C)cc2)c1 | . | . | . | . | . | 6
Cc1nc(SCc2ccc(C(=O)O)cc2)c2c(C)c(C)sc2n1 | . | 18%[10 µM] | . | -9%[9.22 µM] | . | .
Cc1ccccc1N1CCN(CCCN2C(=O)CC(=C(c3ccccc3)c3ccccc3)C2=O)CC1 | 46%[38.3 µM] | -26% | ? | -16% | 18µM* | -2
